Source: PubChem BioAssay (NCATS)
Where “and” joins values, the source holds several entries; their conditions need not be identical. Identical values can stand only once. Inconclusive results are not listed. Some compounds were tested as several samples or in several runs, with calls that do not always agree. Calls of active or inactive are those of the source. Unless noted, calls come from the whole dose curve; as a rule, active = well fitted curve in the direction sought with a large enough effect; inconclusive = small, poorly fitted or top-dose-only effect, or another doubt; inactive = no such curve, though single readings can be large; an effect the other way counts as inactive or inconclusive.

Tests used:
[1] = system: HeLa; assay: Primary qHTS to identify gynecologic anti-cancer compounds using libraries of approved drugs and bioactive compounds (AID 1345084); conditions: Gynecologic cancer cell panel viability, ATPlite luminescence, 48 h; series mostly up to 57.5 µM; note: nearly all actives have a fitted effect of over 55% in size; note: potency is the fitted concentration of half-maximal effect
Summary of the method: (§1)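 Cytotoxicity screen measuring ATP content by luciferase luminescence. Each compound is applied at five concentrations for 48 h at 37 C with 5% CO2.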

[2] = system: Hek293T; assay: as above; conditions: Gynecologic cancer cell panel viability, ATPlite luminescence, 48 h, control line for the selectivity index; series mostly up to 57.5 µM
Summary of the method: as §1

[3] = system: JEG-3; assay: as above; conditions: Gynecologic cancer cell panel viability, ATPlite luminescence, 48 h; series mostly up to 57.5 µM
Summary of the method: as §1

[4] = system: SKOV3; assay: as above; conditions: Gynecologic cancer cell panel viability, ATPlite luminescence, 48 h; series mostly up to 57.5 µM
Summary of the method: as §1

[5] = qHTS assay to identify inhibitors of the type 1 interferon - major histocompatibility complex class I in skeletal muscle: Counter screen cell viability and HiBit confirmation (AID 1347412); conditions: iHSKM muscle cells + IFN-b, HiBiT or CellTiter-Glo, 24 h; for activity change, negative = inhibition: at 45.9 µM (top of the series); note: potency is the fitted concentration of half-maximal effect; for activity change, negative = inhibition: % is set by controls: 0 for no effect and ±100 for the full control effect; for all read-outs here: nearly all actives have a fitted effect of over 60% in size
Summary of the method: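 Duplicate plates, pinned identically: one read for HiBiT-tagged endogenous HLA-B luminescence, the other for ATP-content viability via CellTiter Glo. Cells were genome-engineered human myoblasts given 4 ng/ml IFN-b; compounds 12-pt, 1:3 from 46 uM final; 24 hr exposure.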

[6] = system: CAOV3; assay: Primary qHTS to identify gynecologic anti-cancer compounds using libraries of approved drugs and bioactive compounds (AID 1345084); conditions: Gynecologic cancer cell panel viability, ATPlite luminescence, 48 h; series mostly up to 57.5 µM; note: nearly all actives have a fitted effect of over 55% in size; note: potency is the fitted concentration of half-maximal effect
Summary of the method: as §1

[7] = system: PA-1; assay: as above; conditions: Gynecologic cancer cell panel viability, ATPlite luminescence, 48 h; series mostly up to 57.5 µM
Summary of the method: as §1

[8] = system: Tov112D; assay: as above; conditions: Gynecologic cancer cell panel viability, ATPlite luminescence, 48 h; series mostly up to 57.5 µM
Summary of the method: as §1

[9] = system: OV90; assay: as above; conditions: Gynecologic cancer cell panel viability, ATPlite luminescence, 48 h; series mostly up to 57.5 µM
Summary of the method: as §1

[10] = system: Tov-21-G; assay: as above; conditions: Gynecologic cancer cell panel viability, ATPlite luminescence, 48 h; series mostly up to 57.5 µM
Summary of the method: as §1

[11] = system: C33A; assay: as above; conditions: Gynecologic cancer cell panel viability, ATPlite luminescence, 48 h; series mostly up to 57.5 µM
Summary of the method: as §1

[12] = system: CASKI; assay: as above; conditions: Gynecologic cancer cell panel viability, ATPlite luminescence, 48 h; series mostly up to 57.5 µM
Summary of the method: as §1

[13] = system: Es-2; assay: as above; conditions: Gynecologic cancer cell panel viability, ATPlite luminescence, 48 h; series mostly up to 57.5 µM
Summary of the method: as §1

[14] = Drug repurposing screens with cells derived from glioblastoma tumor samples (AID 1345199); conditions: GBM patient neurospheres viability, ATP luminescence, 48 h; note: nearly all actives have a fitted effect of over 40% in size; note: potency is the fitted concentration of half-maximal effect; for activity, negative = cell killing: % is set by controls: 0 for no effect and ±100 for the full control effect
Summary of the method: (§2)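 Four patient lines of CD133+ GBM neurospheres were screened at several concentrations; hits were retested in those lines plus three slower-growing GBM lines, using 48-hour treatment and ATP-based viability.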

[15] = system: astro; assay: as above; conditions: viability, ATP luminescence, 48 h; series mostly up to 45.9 µM
Summary of the method: as §2

[16] = molecular target: Nuclear receptor subfamily 1 group I member 2 (Rattus norvegicus) (UniProt Q9R1A7); assay: qHTS assay for small molecule activators of the rat pregnane X receptor (rPXR) signaling pathway (AID 651751; call rule not given here; note: 0% is about no effect); conditions: rPXR reporter cells, luciferase (One-Glo), 24 h
Nuclear receptor subfamily 1 group I member 2 (Rattus norvegicus), sequence (Q9R1A7 whole entry, looked up): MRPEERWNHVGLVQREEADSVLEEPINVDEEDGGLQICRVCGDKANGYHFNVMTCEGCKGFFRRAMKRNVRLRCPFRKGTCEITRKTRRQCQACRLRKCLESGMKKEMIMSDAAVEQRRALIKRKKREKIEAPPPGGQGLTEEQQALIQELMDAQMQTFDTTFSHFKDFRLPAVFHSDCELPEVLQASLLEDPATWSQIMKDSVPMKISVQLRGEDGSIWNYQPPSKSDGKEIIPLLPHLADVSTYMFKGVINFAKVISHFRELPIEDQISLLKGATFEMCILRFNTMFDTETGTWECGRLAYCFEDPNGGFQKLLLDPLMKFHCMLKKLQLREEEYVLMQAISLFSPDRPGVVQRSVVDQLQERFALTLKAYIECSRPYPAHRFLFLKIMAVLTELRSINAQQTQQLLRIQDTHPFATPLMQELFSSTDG

[17] = qHTS assay for small molecule activators of the human pregnane X receptor (PXR) signaling pathway (AID 720659; call rule not given here; note: 0% is about no effect)
[18] = at 45.9 µM (top of the series), tumour line B
[19] = at 45.9 µM (top of the series), tumour line D
[20] = at 46.1 µM (top of the series), tumour line C
[21] = at 46 µM (top of the series), tumour line A

O[C@@H](CNC[C@H](O)[C@H]1CCc2cc(F)ccc2O1)[C@@H]1CCc2cc(F)ccc2O1
active: Potency [4] 22.4 µM
inactive: Potency [1] | Potency [2] | Potency [3] | activity change, negative = inhibition ([5]; HiBiT) 26% | activity change, negative = inhibition ([5]; Viability) -9.67%

COc1cc(NCc2ccc3nc(N)nc(N)c3c2C)cc(OC)c1OC
active: Potency [2] 0.1 µM | Potency [7] 0.178 µM | Potency [8] 0.1 µM
inactive: Potency [6] | Potency [4] | activity change, negative = inhibition ([5]; HiBiT) -7.08% | activity change, negative = inhibition ([5]; Viability) -0.467%

COc1cc([C@@H]2c3cc4c(cc3[C@H](O)[C@H]3COC(=O)[C@H]23)OCO4)cc(OC)c1OC
active: Potency [1] 0.1 µM | Potency [9] 0.355 µM | Potency [10] 0.199 µM
inactive: Potency [6]

Clc1ccccc1CN1CCc2sccc2C1
inactive: Potency [11] | Potency [12] | Potency [13] | Potency [1] | Potency [2] | Potency [3] | Potency [9] | Potency [4] | Potency [10] | Potency [8] | activity, negative = cell killing [14, 18] -14.5% | activity, negative = cell killing [14, 19] -10.5% | activity, negative = cell killing [14, 20] 4.64% | Potency [15]

Cc1cc(NS(=O)(=O)c2ccc(N)cc2)no1
inactive: Potency [6] | Potency [12] | Potency [13] | Potency [1] | Potency [2] | Potency [3] | Potency [9] | Potency [7] | Potency [4] | Potency [10] | Potency [8] | activity, negative = cell killing [14, 18] 0.277% | activity, negative = cell killing [14, 19] -26.8% | activity, negative = cell killing [14, 21] -6.57% | activity, negative = cell killing [14, 20] 7.15% | Potency [15] | max response [16] 3.86% | outcome [17]

CCn1cc(C(=O)O)c(=O)c2cc(F)c(N3CCNCC3)cc21
inactive: Potency [6] | Potency [12] | Potency [13] | Potency [1] | Potency [2] | Potency [3] | Potency [9] | Potency [7] | Potency [4] | Potency [10] | Potency [8] | activity, negative = cell killing ([14]; at 20 µM (top of the series), tumour line C) 2.43% | activity, negative = cell killing ([14]; at 21.2 µM (top of the series), tumour line B) -7.83% | activity, negative = cell killing ([14]; at 21.2 µM (top of the series), tumour line D) -12% | activity, negative = cell killing ([14]; at 21.3 µM (top of the series), tumour line A) -21.7% | activity, negative = cell killing [14, 18] 1.94% | activity, negative = cell killing [14, 19] 2.4% | activity, negative = cell killing [14, 20] -8.69% | Potency [15]

CCN(CC)CCn1c(=O)c(Cc2ccc(OC)cc2)nc2ccccc21
inactive: activity, negative = cell killing [14, 18] -5.87% | activity, negative = cell killing [14, 19] -15.6% | activity, negative = cell killing [14, 20] 14.7%
active: Potency ([14]; tumour line A) 10 µM

Oc1c(Cl)cc(Cl)c2cccnc12
inactive: Potency [12] | Potency [1] | activity, negative = cell killing [14, 20] -48.9% | activity change, negative = inhibition ([5]; HiBiT) -16.5% | activity change, negative = inhibition ([5]; Viability) -8.17%
active: Potency [13] 20 µM | Potency [7] 12.6 µM | Potency [10] 28.2 µM | Potency ([14]; tumour line A) 15.8 µM | Potency ([14]; tumour line B) 8.91 µM

CCc1c2c(nc3ccc(OC(=O)N4CCC(N5CCCCC5)CC4)cc13)-c1cc3c(c(=O)n1C2)COC(=O)[C@]3(O)CC
active: Potency [13] 14.1 µM | Potency [7] 12.6 µM | Potency [8] 10 µM | Potency ([14]; tumour line A) 1 µM
inactive: Potency [1] | Potency [2] | Potency [3] | Potency [9] | Potency [10] | activity, negative = cell killing [14, 20] -5.46%

CCOC(=O)[C@H](CCc1ccccc1)N[C@H]1CCc2ccccc2N(CC(=O)O)C1=O
inactive: Potency [12] | Potency [13] | Potency [1] | Potency [2] | Potency [3] | Potency [9] | Potency [7] | Potency [10] | Potency [8]

CNCC[C@H](Oc1cccc2ccccc12)c1cccs1
inactive: Potency [1] | Potency [3] | Potency [7] | Potency [10] | Potency [8] | activity, negative = cell killing [14, 20] -0.487%
active: Potency [9] 28.2 µM | Potency [4] 20 µM | Potency ([14]; tumour line A) 3.55 µM | Potency ([14]; tumour line B) 28.2 µM | Potency ([14]; tumour line D) 17.8 µM

O=C(O)c1ccc(-n2nc(-c3ccccc3O)nc2-c2ccccc2O)cc1
inactive: Potency [6] | Potency [12] | Potency [1] | Potency [4]
active: Potency [7] 8.91 µM

O=C(N[C@H](CO)[C@H](O)c1ccc([N+](=O)[O-])cc1)C(Cl)Cl
inactive: Potency [11] | Potency [12] | Potency [13] | Potency [1] | Potency [2] | Potency [3] | Potency [7] | Potency [4] | Potency [8] | activity, negative = cell killing [14, 18] -13.1% | activity, negative = cell killing [14, 21] -46.2% | activity, negative = cell killing [14, 20] -18.2% | activity, negative = cell killing ([14]; at 91.6 µM (top of the series), tumour line B) -17.6% | Potency [15] | max response [16] -5.66% and -3.04%

Nc1nc(F)nc2c1ncn2[C@@H]1O[C@H](CO)[C@@H](O)[C@@H]1O
active: Potency [8] 17.8 µM | Potency ([14]; tumour line A) 10 µM | Potency ([14]; tumour line D) 20 µM
inactive: Potency [6] | Potency [12] | Potency [1] | Potency [2] | Potency [3] | Potency [9] | Potency [7] | Potency [4] | activity, negative = cell killing [14, 18] -27.2% | activity, negative = cell killing [14, 20] -19% and -29.8%

CC(C)(C)C(=O)OCOP(=O)(COCCn1cnc2c(N)ncnc21)OCOC(=O)C(C)(C)C
inactive: Potency [12] | activity, negative = cell killing [14, 20] -7.63% | Potency [15]
active: Potency [6] 12.6 µM | Potency [13] 7.08 µM

COc1cc2nc(N3CCCN(C)CC3)nc(NC3CCN(Cc4ccccc4)CC3)c2cc1OC
active: Potency ([5]; Viability) 22.2 µM

C[C@@H](NCCCc1cccc(C(F)(F)F)c1)c1cccc2ccccc12
inactive: Potency [3] | Potency [10] | Potency [8] | activity change, negative = inhibition ([5]; HiBiT) 14% | activity change, negative = inhibition ([5]; Viability) -23.6%

CNC(=O)c1cc(Oc2ccc(NC(=O)Nc3ccc(Cl)c(C(F)(F)F)c3)cc2)ccn1
active: Potency [15] 11.2 µM
inactive: Potency [6] | Potency [12] | Potency [13] | Potency [3] | Potency [9] | Potency [7] | Potency [10] | Potency [8] | activity change, negative = inhibition ([5]; Viability) -24%

CCCCc1oc2ccc(NS(C)(=O)=O)cc2c1C(=O)c1ccc(OCCCN(CCCC)CCCC)cc1
active: Potency [15] 20 µM
inactive: Potency [1] | Potency [3] | activity change, negative = inhibition ([5]; HiBiT) -10.2%
